This is a sample that favours compounds with a hit; in the whole collection about 3.8% have one here.
PrP UTR inh: inhibition of PrP 5' UTR reporter expression. cell-based PrP 5' UTR mRNA reporter, plate reader. inhibition, % (no concentration beside the values). 340,000 tested, 0.35% active. AID 488862; in the data active = inhibition above about 52%; also: 0 = median of the neutral control wells
Mtb FBA inh: inhibitors of M. tuberculosis fructose-bisphosphate aldolase; purified M. tuberculosis FBA, fluorescence read-out; inhibition, % at 1 µM; 360,000 tested, 2.3% active; AID 588726; in the data active = inhibition above about 27%;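 also: 0% = vehicle and 100% = reference inhibitor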
Target sequence (P9WQA3 whole entry, looked up): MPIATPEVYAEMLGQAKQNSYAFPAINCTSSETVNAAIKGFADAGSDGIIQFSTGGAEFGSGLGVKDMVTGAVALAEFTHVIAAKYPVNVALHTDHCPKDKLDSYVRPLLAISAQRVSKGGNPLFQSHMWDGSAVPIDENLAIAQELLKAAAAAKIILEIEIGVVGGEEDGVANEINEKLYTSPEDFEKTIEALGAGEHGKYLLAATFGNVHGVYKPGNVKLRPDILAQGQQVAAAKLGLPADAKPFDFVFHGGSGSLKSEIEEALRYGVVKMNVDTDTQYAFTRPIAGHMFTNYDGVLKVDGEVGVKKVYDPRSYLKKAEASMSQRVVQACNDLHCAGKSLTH
GDH-TPI inh: inhibits GDH-TPI coupling enzymes, artifact for Mtb FBA screen; inhibition, % at 4.8 µM; AID 588335; 360,000 tested, 1.2% active; GDH-TPI coupled enzyme counterscreen, NADH absorbance; in the data active = inhibition above about 30%;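 also: 0% = DMSO wells and 100% = wells lacking the enzyme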
Mtb hypoxia rep: Mtb hypoxia fluorescent reporter inhibition. 300,000 tested, 0.1% active. AID 1159583. M. tuberculosis hypoxia-regulated fluorescent reporter, fluorescence. fluorescence inhibition, % (test concentration not listed); in the data active = fluorescence inhibition mostly above about 23%, no sharp cut-off; inactive = mostly below about 17%
Y pestis TopoI: inhibitors of Yersinia pestis topoisomerase I | AID 504884 | activity, % at 10 µM | 360,000 tested, 0.064% active | Y. pestis Topo-I cleavage product accumulation, plate reader; in the data active = activity above about 50%, passing the limit was not always enough
PrPC surface inh: cell surface PrPC inhibition, primary TR-FRET screen; AID 720596; 370,000 tested, 0.43% active; inhibition, % at 13.8 µM; P04156; TR-FRET read-out; in the data active = inhibition above about 24%; also: 0% = median of the test wells and 100% = reference compound wells
* = called active by the depositor; · = not tested or not shown; + = active, no number.

SMILES | PrP UTR inh | Mtb FBA inh | GDH-TPI inh | Mtb hypoxia rep | Y pestis TopoI | PrPC surface inh
O=C(OCC#CCSc1nnc(-c2ccc(Br)cc2)o1)c1cccs1 | -20.2 | 1.0 | 6.6 | 40.6* | -8.4 | -4.0
CCc1ccc(OCc2n[nH]c(=S)n2C(C)CCCC(C)C)cc1 (stereo not drawn) | -54.9 | -1.3 | 3.3 | -4.3 | 63.2* | 9.8
O=C(N/N=C/C=C/c1ccco1)c1cccnc1 | -32.9 | -3.7 | 37.5* | · | 0.0 | -0.2
COCCNc1cc(C)nc2c3c(C)cc(C)nc3nn12 | -84.1 | + | 4.5 | 6.3 | -0.8 | 2.3
CC(C)(O)[C@H]1Cc2cc3ccc(=O)oc3cc2O1 | -25.6 | + | 24.5 | 0.0 | -8.1 | 1.8
O=S(=O)(c1ccccc1)c1cnc2ccccc2c1 | -38.1 | -1.7 | 5.2 | 0.6 | 7.1 | -0.3
N#C/C(=N/Nc1ccc([N+](=O)[O-])cc1)C(=N)N1CCCCC1 | -88.3 | -31.4 | -2.2 | · | -13.1 | -52.1
CC(C)(O)[C@@H]1Cc2c(ccc3ccc(=O)oc23)O1 | -24.8 | + | 11.9 | · | -4.7 | -2.6
Cc1cc(NC(=O)c2cn(C3CCCCC3)c(=O)c3c2c2ccccc2n3C)no1 | 0.4 | 2.2 | 4.3 | -5.0 | 17.3 | 0.8
Cc1ccc(/C=N/NC(=O)c2ccncc2)o1 | -10.8 | -4.5 | 38.1* | · | 0.7 | 3.9
COc1cccc(-c2nc(NCc3cccnc3)c3ccccc3n2)c1O | · | 3.4 | 11.2 | -4.1 | -3.5 | -4.0
N#Cc1cnn(-c2nc(SCc3ccccc3)nc3sc4c(c23)CCCC4)c1N | -21.5 | 0.2 | 1.8 | -12.0 | -0.3 | -7.7
COC(=O)c1cc2c(=O)n3ccccc3nc2n(Cc2cccnc2)c1=N | · | · | · | 11.9 | · | ·
COc1ccc(NC(=O)CN(C)C(=O)c2ccccc2OC)cc1 | -15.0 | -0.7 | 3.8 | 16.4 | 4.2 | 4.0
CCCC(=O)Nc1ccc2nn(-c3ccc(OC)cc3)nc2c1 | -56.2 | + | 24.8 | 10.8 | 2.8 | 7.6
CCC1SC(=NN=Cc2ccco2)N(Cc2ccccc2)C1=O (stereo not drawn) | · | · | · | 4.8 | · | ·
Cc1ccc(-c2ccc(C(=O)Nc3ccccc3)o2)c2ccccc12 | -15.4 | 8.9 | 7.6 | 5.8 | -1.9 | 3.1
COc1ccc(/C=C/C(=O)OCC(=O)c2c(N)n(C)c(=O)n(C)c2=O)cc1 | 2.7 | -4.3 | 16.2 | -1.3 | 1.9 | 6.8
Cc1cccc(N(CC(=O)N/N=C/c2cc([N+](=O)[O-])ccc2Cl)S(C)(=O)=O)c1C | 1.1 | 34.0* | 9.1 | · | 6.1 | ·
Cc1ccccc1N=C/C=C1\N(C)c2ccccc2C1(C)C | -20.4 | 2.1 | 34.9* | -1.4 | 3.6 | 12.4
Cc1ccc(C(=O)NCc2ccccc2)c(F)c1F | -22.7 | -3.3 | -1.5 | · | -10.8 | 1.2
CC1=C(C#N)C(c2cccnc2)C2=C(N1)c1ccccc1C2=O (stereo not drawn) | -17.2 | 2.1 | -0.6 | -1.2 | -2.8 | -44.7
COc1ccc(C(=O)C(C)OC(=O)CNC(=O)c2ccco2)cc1 (stereo not drawn) | -24.7 | 0.4 | 7.5 | 31.2* | 0.5 | 2.5
CN(C)S(=O)(=O)c1cccc(NC(=S)N/N=C/c2ccco2)c1 | · | 4.4 | 52.0* | · | 0.6 | 2.5
Cc1nc(NC(=O)c2ccco2)sc1C(=O)Nc1ccc(Br)cc1 | -3.5 | 10.6 | 51.6* | -2.4 | -11.0 | ·
SMILES | PrP UTR inh | Mtb FBA inh | GDH-TPI inh | Mtb hypoxia rep | Y pestis TopoI | PrPC surface inh
COCCNc1oc(-c2ccc(C)cc2)nc1C#N | -77.6 | 199.6* | 22.9 | 6.1 | -1.8 | -7.5
CCOc1ccccc1-c1cnc(NC)cn1 | · | + | 19.0 | · | 9.9 | 9.8
CC(C)Sc1nc(N)c2c3c(sc2n1)CN(C)CC3 | -10.1 | 26.0 | 23.3 | -2.7 | -6.7 | -6.6
Cc1cc(C(=O)NNC(=O)Nc2ccc(Cl)cc2)no1 | -27.0 | 2.7 | -0.7 | 4.3 | 4.7 | 0.6
CC(=O)Nc1ccc(S(=O)(=O)Nc2nc3ccccc3nc2Nc2ccc3ccccc3c2)cc1 | -26.1 | 11.5 | 13.8 | 1.5 | -8.4 | -4.4
COc1cnn(-c2ccc(C)cc2)c(=O)c1Br | -21.2 | -1.7 | 0.0 | 11.2 | 5.8 | 1.2
COc1ccc(Nc2oc(-c3ccc(Cl)cc3)nc2C#N)cc1 | -120.1 | -1.9 | 28.3 | 2.6 | -1.5 | 9.1
CC(C)(C(=O)NC(CO)c1ccccc1)C(=O)NC(CO)c1ccccc1 (stereo not drawn) | · | · | · | 1.5 | · | ·
COCCN1C=C(C(=O)OC)C(c2ccccc2C(F)(F)F)C(C(=O)OC)=C1 | -11.1 | 154.9* | 9.0 | · | -3.7 | 8.0
Cc1ccc2nc3c(cc(S(=O)(=O)c4ccccc4)c(=N)n3Cc3ccco3)c(=O)n2c1 | -24.0 | 121.5* | 5.0 | -2.7 | 8.1 | -19.2
CCCc1cc(=O)oc2c3c(cc(OCC(=O)N4CCC(C(=O)O)CC4)c12)OC(C)(C)CC3 | · | + | 20.1 | · | 1.6 | 2.3
COc1ccc(C=NNc2nc3ccccc3c(=O)[nH]2)cc1 | · | · | · | -2.0 | · | ·
Cn1ccc(/C=N/N=C2/NC(=O)CS2)n1 | -10.9 | -1.4 | 46.2* | · | -1.6 | 0.8
CC(C)CC(=O)OC1C(N2CCOCC2)c2c(ccc(/C=C/C(=O)N3CCOCC3)c2O)OC1(C)C (stereo not drawn) | -25.6 | 6.1 | 31.3* | 7.3 | 23.8 | 2.6
Cn1c(=O)c(C(=O)CSc2ccccc2)c(N)n(Cc2ccccc2)c1=O | -14.9 | -4.4 | 12.9 | -3.0 | 0.8 | 9.0
CCn1cc(/C=C(\NC(=O)c2cc(OC)c(OC)c(OC)c2)C(=O)NCCCN2CCOCC2)c2ccccc21 | -12.9 | -10.9 | 13.5 | 3.9 | 4.6 | 3.5
CC1=CS/C(=C(/C#N)C(=O)NCc2ccco2)N1c1ccccc1 | 33.7 | -0.5 | 51.4* | 6.9 | -0.5 | 3.4
CCCOc1ccc(C(=O)Nc2ccc(S(=O)(=O)N3C[C@@H]4C[C@@H](C3)c3cccc(=O)n3C4)cc2)cc1 | -13.0 | -0.8 | 3.5 | 5.2 | 67.3* | -9.6
CC(=NNc1ccc(F)cc1F)c1ccc(Br)s1 | · | · | · | -0.7 | · | ·
O=c1ccc2cc3ccoc3cc2o1 | -26.3 | 2.6 | 3.5 | · | -1.5 | 7.1
Cn1c(=O)c2cc(NC(=O)NCCc3cccs3)ccc2n1Cc1ccccc1 | · | 140.7* | 13.7 | · | 15.1 | 1.1
CCN(CC)c1ccc(C=NNC(=O)c2ccc(Br)o2)cc1 | · | · | · | 6.4 | · | ·
COc1cc(C(=O)Nc2ccc(-c3nc4cc(C)ccc4o3)c(O)c2)cc(OC)c1OC | -20.9 | 11.1 | 34.3* | 1.4 | 1.6 | 1.3
C(=C\c1nc(N2CCCC2)c2ccccc2n1)/c1ccccc1 | -8.2 | 4.5 | 12.9 | 45.4* | 10.0 | 5.0
COc1cc(C=NNC(=O)Nc2ccccc2)ccc1OCCOc1ccccc1C | · | · | · | 2.1 | · | ·
O=Cc1c(N2CCN(c3ccccc3)CC2)nc2ccccn2c1=O | -33.0 | -1.4 | 12.9 | 22.4 | 1.1 | -10.5
CN(/N=C/C=C/c1ccccc1)c1cc(=O)n(C)c(=O)[nH]1 | -39.2 | -4.6 | 73.0* | · | 2.7 | -12.3
CC(=NNC(=O)CCc1ccccc1)c1ccc2c(c1)OCO2 | · | · | · | 4.2 | · | ·

Assay outcomes as filed in PubChem.
